Laboratory results as given in PubChem BioAssay (NCATS).
Inconclusive results are not listed. A call without a number means that no potency is given here. Calls of active or inactive are those of the source. Calls come from the whole dose curve; as a rule, active = well fitted inhibition curve with a large enough effect; inconclusive = small, poorly fitted or top-dose-only effect; inactive = flat fitted curve, though single readings scatter.

What follows are compounds tested against Calcium and integrin-binding protein 1 (Homo sapiens) (UniProt Q99828) (assay: Primary qHTS for Identification of Calcium Integrin Binding Protein 1 (CIB1) Competitor (AID 1508620;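 note: GST tagged CIB1 binding a fluorescein labelled alphaIIb integrin peptide tracer; top concentration of the series differs between compounds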)). Conditions: CIB1-GST / FITC-alphaIIb peptide fluorescence polarization; series mostly up to 114 µM.
Procedure, shortened: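 CIB1-GST (1 uM final) and compound incubated 15 min at room temperature before adding FITC-alphaIIb peptide tracer (100 nM final). Competition for binding read by fluorescence polarization (ex 480, em 540) after another 15 min at room temperature.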

Sequence of Calcium and integrin-binding protein 1 (Homo sapiens) (Q99828 whole entry, looked up): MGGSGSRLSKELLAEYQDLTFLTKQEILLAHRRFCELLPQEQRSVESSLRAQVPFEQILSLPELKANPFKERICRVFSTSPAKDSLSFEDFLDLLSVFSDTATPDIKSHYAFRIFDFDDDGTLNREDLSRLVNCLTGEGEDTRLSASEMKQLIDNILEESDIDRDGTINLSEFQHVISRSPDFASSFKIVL

Compound | Potency
Cc1c(C(=O)OC[C@H]2CCCO2)[nH]c2c1C(=O)CC(c1ccco1)C2 (stereo not given in full) | inactive
CCC(=O)NC(c1ccco1)c1cc(Cl)c2cccnc2c1O (stereo not given) | inactive
Cc1cc(N(C)S(=O)(=O)c2ccc(NC(=O)Cc3ccc(Cl)c(Cl)c3)cc2)no1 | inactive
Cc1cc(C)nc(NC(=S)N2CCN(c3nccc(C(F)(F)F)n3)CC2)c1 | inactive
CCCCc1nnc(-c2cnn(C)c2N)n1CCCn1ccnc1 | inactive
Cc1ccc(-c2ccc(=O)n(CC(=O)NCCc3ccccc3)n2)cc1 | inactive
O=c1c2ccccc2nc2sc(Nc3cccc(Cl)c3)nn12 | inactive
CNc1oc(-c2ccc(F)cc2)nc1C#N | inactive
O=[S+]([O-])(Nc1cnc2ccccc2c1)c1ccc(NCc2ccc(Cl)cc2O)cc1 | inactive
CS(=O)(=O)c1ccc(C(=O)OCC(=O)N2CCN(C3CCCCC3)CC2)cc1[N+](=O)[O-] | inactive
CN(Cc1ccco1)c1ncnc2ccc(-c3ccc4c(c3)OCCO4)cc12 | inactive
CCC(C)(CCN1CCOCC1)N(Cc1cc2ccccc2n(C)c1=O)C(=O)C1CCCCC1 (stereo not given) | inactive
COc1cccc(NS(=O)(=O)c2ccc3c(c2)CCC(=O)N3)c1 | inactive
Cc1ccc(NS(=O)(=O)c2ccc(F)cc2)cc1C | inactive
O=C1CCc2cc(S(=O)(=O)Nc3cc(F)cc(Cl)c3)c(F)cc2N1 | inactive
COc1cccc(CNc2ccc(S(=O)(=O)Nc3ccccn3)cc2)c1O | inactive
Cc1ccc(-c2cnn(CC(=O)N(C)C(C)c3ccco3)c(=O)c2)cc1 (stereo not given) | inactive
CCC(O)(c1nnc(NCc2ccc3c(-c4ccc(F)cc4)cc(=O)oc3c2)o1)C(F)(F)F (stereo not given) | inactive
Cn1nnnc1Sc1ncnc2scc(-c3ccc(Cl)cc3)c12 | inactive
CCC1CCC2(C1)N=C(Nc1nc3ccccc3o1)NC1=C2C(=O)CCC1 (stereo not given) | inactive

Compound | Potency
Cc1noc(C)c1-c1ccc2ncnc(NCC3CCN(C)CC3)c2c1 | inactive
Cc1ccc(N2CCC(CNc3nc(-c4ccccc4C(C)C)ncc3F)CC2)cn1 | inactive
CCCCn1cnc2cc(C(=O)N3CCCCC3)ccc21 | inactive
Cc1cc(C)nc(NC(=S)N2CCN(c3cccc4nccn34)CC2)c1 | inactive
COc1ccc(Cn2c(C)nnc2-c2cnn(C)c2N)cc1OC | inactive
COc1ccc(-c2ccc(CNc3ccc(N4CCN(C(=O)OC(C)(C)C)CC4)cc3)o2)cc1 | inactive
O=S(=O)(Nc1cc(O)cc2cccnc12)c1ccc(Br)s1 | inactive
COc1ccc(-c2nnc3n2N=C(c2cc(OC)ccc2OC)CS3)c(OC)c1 | inactive
O=C(Nc1ccc(-c2ccccc2)nc1)c1cccs1 | inactive
Cc1ccc(OCCn2c(CCN(C)C(=O)C3CCCCC3)nc3ccccc32)cc1 | inactive
Cc1nc(-c2ccc(S(=O)(=O)Nc3ccc(C)c(C)c3)s2)cs1 | inactive
Cc1noc(Nc2sc3c(c2-c2nc4ccccc4s2)CCNC3)n1 | inactive
CCOc1ccc(CCNC(=O)C2(c3ccccc3)CC2)cc1OCC | inactive
S=P(c1ccccc1)(c1ccccc1)c1nc(CCCc2ccccc2)n2ccccc12 | inactive
N#Cc1ccc(Nc2nn3c(=O)c4ccccc4nc3s2)cc1 | inactive
Cc1ccc(OCCn2c(CCNC(=O)c3ccccc3F)nc3ccccc32)cc1 | inactive
Fc1cccc(CNc2ncnc3ccc(-c4ccccc4Cl)cc23)c1 | inactive
O=S(=O)(Nc1nccs1)c1ccc(NCc2cccc(O)c2)cc1 | inactive
COc1ccc(C2=Nn3c(nnc3-c3ccccc3O)SC2)c(OC)c1 | inactive
Cc1cc(C)nc(NC(=S)N2CCN(c3ccc4cnccc4c3)CC2)c1 | inactive
